# Experimental data published in PubChem BioAssay AID686970 (National Center for Advancing Translational Sciences (NCATS), 2013).
# Screen size: about 360,000 compounds; about 6,000 (1.7%) were called active. Inconclusive results (about 8%) are left out. Calls come from the whole dose curve; as a rule, active = well fitted cell-killing curve with a large enough effect; inconclusive = small, poorly fitted or top-dose-only effect, or effect the other way; inactive = flat fitted curve, though single readings scatter. The list comes from a sample in which actives are over-represented; it also holds similar structures and randomly drawn compounds. Entries that show only a call come without a potency.
# Assay: qHTS for induction of synthetic lethality in tumor cells producing 2HG: qHTS for the HT-1080-NT fibrosarcoma cell line; note: nearly all actives have a fitted effect of over 55% in size
# Settings: HT-1080-NT fibrosarcoma viability, CellTiter-Glo ATP luminescence, 48 h; series mostly up to 46.1 µM
# Excerpt: Unbiased genomic sequencing for 22 glioma genomes found recurrent mutation of IDH1 on chromosome 2q33, a gene encoding the cytosolic isoform of IDH1 associated with the tricarboxylic acid cycle (TCA) that catalyzes the oxidative decarboxylation of isocitrate, yielding alpha-ketoglutarate and CO2 via NADP+ to NADPH conversion. Subsequent studies confirmed the recurrent IDH mutations in up to 70% of secondary gliomas and in 10% of AML cases. In addition, the somatic mutation of cancer-associated IDH1 is a point mutation resulting in various amino-acid substituents at Arginine132 (IDH1 R132), a key residue found in the enzyme's active site that when mutated, results in the loss-of-function in metabolizing isocitrate but confers a gain-of-function to produce the oncometabolite 2-hydroxyglutarate (2HG). This in effect defines IDH1 as an oncogene and provides an extraordinary opportunity to discover chemical probes against mutant IDH1 that may translate into much needed new therapies for glioma and AML patients.
# This assay aims to perform a synthetic lethal screen for chemical probes specific for 2HG-producing tumor cells using matched paired cell lines (1) HT-1080-NT fibrosarcoma cell line that overproduces 2HG and (2) HT-1080-IDH1KD cell line which has IDH1 expression knocked-down. Desirable compounds are toxic to the NT fibrosarcoma cells but not to the IDH1KD cell line. The data in this AID corresponds to the results of the qHTS against the HT-1080-NT fibrosarcoma cell line.
# [1] Dang L, Jin S, Su SM. IDH mutations in glioma and acute myeloid leukemia. Trends of Mol Med. 2010; 16(9): 387-97.
# [2] Dang L et al. Cancer-associated IDH1 mutations produce 2-hydroxyglutarate. Nature. 2010; 465(7300):966.
# NIH Molecular Libraries Probe Production Centers Network [MLPCN]
# NIH Chemical Genomics Center [NCGC]
# Assay Submitter (PI): Lenny Dang Ph.D., Agios Pharmaceuticals
# Suspensions of trypsinized HT-1080-NT cells were dispensed into white, tissue culture-treated, solid 1536-well plates at 5uL/well (750 cells/well final concentration) in RPMI medium supplemented with 5% FBS. Plates were incubated at 37 degrees C for 2 hours, after which 23 nL of compounds or DMSO were delivered to each well using a pin tool. Plates were then incubated at 37 degrees C for an additional 48 hours. CellTiter-Glo viability reagent (Promega) was dispensed into wells (2.5uL/well) and incubated at room temperature for 10 minutes. The plates were measured on a PerkinElmer ViewLux plate reader for luminescent signal (clear filter, 1 sec exp). DMSO-treated control wells and media-only (no cells) control wells were used to normalize %Activity of identified toxic compounds; DMSO-treated wells corresponded to 0%Activity (100% viability), while media-only controls were used to normalize 100%Activity (0% viability).
# Concentration-response curves were fitted to the signals arising from the resulting luminescence. The concentration-effect curves were then classified based on curve quality (r2), response magnitude and degree of measured activity, and compounds were subsequently categorized based on their curve class.
# Potency is the fitted concentration of half-maximal effect.
row,SMILES,Potency
1,CC1CCCN1CCC(C(N)=O)(c1ccccc1)c1ccccc1 (stereo not given),inactive
2,O=c1[nH]c(O)c(C=Nc2cc(F)cc(F)c2)c(=O)[nH]1,inactive
3,C[C@@H]1C[C@@H]2O[C@H]2/C=C\C=C\C(=O)Cc2c(Cl)c(O)cc(O)c2C(=O)O1,8.2 µM (active)
4,CC(=CCOc1ccc2ccc(=O)oc2c1)C1=CC(=O)C(C)(C)O1,inactive
5,COC(=O)C1=C(c2ccc(F)cc2F)C[C@@H]2CC[C@H]1N2C(=O)NC1CC1,inactive
6,CC(=O)NCC1=C(c2ccc3ccccc3c2)C[C@@H]2CC[C@H]1N2Cc1ccco1,inactive
7,COC1C(O)C(C)OC(OC2CCC3(C=O)C(CCC4C3CCC3(C)C(C5=CC(=O)OC5)CCC43O)C2)C1O (stereo not given),0.206 µM (active)
8,CSC1=NP(=S)(SC)N(C)c2nc3n(c21)CCC3 (stereo not given),inactive
9,CCOC(=O)[C@]12Cc3cc(OC)ccc3[C@H]1N(C(C)C)C(=O)c1ccccc12,11.6 µM (active)
10,Oc1cc2c(cc1CN1CCN(c3ccccc3)CC1)OCO2,inactive
11,CCC1(C)CC(CCNCc2ccc(N(C)C)cc2)(c2ccc(F)cc2)CCO1 (stereo not given),inactive
12,COC(=O)C[C@H]1CC[C@H]2NC[C@@H](O)COC[C@@H]2O1,inactive
13,CCc1cccc2c(C#N)cn(CC(=O)N3CCOCC3)c12,inactive
14,COC(=O)C1=C(c2ccccc2)C[C@@H]2CC[C@H]1N2C(=O)NCc1ccco1,inactive
15,Nc1ccc(Cc2ccc(N)c(Cl)c2)cc1Cl,inactive
16,CC(=O)OC1C2(CC3N4C(=O)C5(CO)SSC4(CC31O)C(=O)N5C)OC(C)C(C)(C)C2=O (stereo not given),0.651 µM (active)
17,CSCCC(c1nnnn1C(C)(C)C)N1CCC(n2c(=O)[nH]c3ccccc32)CC1 (stereo not given),inactive
18,COC(=O)C1=C(c2ccc(OCc3ccccc3)cc2)C[C@@H]2CC[C@H]1N2C(=O)NCc1cccc(F)c1,inactive
19,COc1ccc(C2C=C(C)Oc3c2c(=O)oc2ccccc32)cc1OC (stereo not given),inactive
20,COc1ccccc1OC(=O)c1ccc(C)c(S(=O)(=O)N2CCOCC2)c1,inactive
21,COc1cc(C2c3cc4c(cc3C(O)C3COC(=O)C23)OCO4)cc(OC)c1OC (stereo not given),0.0058 µM (active)
22,COC(=O)C1=C(c2ccc(OCc3ccccc3)cc2)C[C@@H]2CC[C@H]1N2C(=O)NCc1ccc(Cl)cc1,inactive
23,CCN(N=Nc1nonc1OC)c1nonc1OC,inactive
24,O=P(OC1=CCCCC1)(c1ccccc1)c1ccccc1,inactive
25,CCCC(C)n1[nH]c(=O)c2c1NC(=O)CSC2c1ccc(OC)c(OC)c1 (stereo not given),inactive
26,CC(=O)c1c(O)n(C2CCCCCC2)c(=O)[nH]c1=O,inactive
27,O=C1C2CCN(CC2)C1(CO)CO,inactive

row,SMILES,Potency
1,C=Cn1ccnc1P(=S)(c1cc(N(CC)CC)ns1)c1nccn1C=C,inactive
2,O=c1c2ccccc2[nH]c(=S)n1-c1cccc(Cl)c1,inactive
3,CCOc1ccc(-c2cc(C)[n+](CCN(CC)CC)c(-c3ccc(OCC)cc3)c2)cc1,8.2 µM (active)
4,O=c1c2ccccc2nc(/C=C/c2ccco2)n1-c1ccccc1O,inactive
5,Cc1ncoc1C(=O)NCC1=C(c2cccc3ccccc23)C[C@@H]2CC[C@H]1N2Cc1ccco1,inactive
6,CCn1cc(CN2CCCC(C(=O)c3cccc(C(F)(F)F)c3)C2)cn1 (stereo not given),inactive
7,Cc1c(Oc2cc(NN3CCCCC3)c([N+](=O)[O-])cc2[N+](=O)[O-])cccc1[N+](=O)[O-],inactive
8,CC[C@H]1CC2CN3CCc4c([nH]c5ccccc45)C(C(=O)OC)(C2)C13 (stereo not given in full),inactive
9,Cc1cc(-c2ccc(N)c(C)c2)ccc1N,inactive
10,Cc1ccc(Cn2nnnc2CN2CCC(n3nnc4ccccc43)CC2)cc1,inactive
11,CC1=CC(=Cc2sc3ccccc3[n+]2C)C=C(C)O1,8.2 µM (active)
12,O=c1[nH]c(CN2CC=C(c3ccccc3)CC2)nc2scc(-c3cccs3)c12,inactive
13,c1ccc(N2Cc3ccccc3-n3nncc3C2)nc1,inactive
14,COC1=C[C@@H]2[C@@H]3Cc4ccc(OC)c(O)c4[C@]2(CCN3C)CC1=O,inactive
15,COC(=O)C1=C(c2ccc(Cl)c(C(F)(F)F)c2)C[C@@H]2CC[C@H]1N2C(=O)NC1CC1,inactive
16,CCOC(=O)c1cccc(C2=C(CNC(=O)c3ccncc3)[C@H]3CC[C@@H](C2)N3Cc2ccccc2)c1,inactive
17,CC=C(C)C(=O)OC1CCN2CC=C(COC(=O)C(O)(C(C)OC)C(C)(C)O)C12 (stereo not given),inactive
18,COc1ccc(CCn2c(O)c(C=NC3CC3)c(=O)[nH]c2=O)cc1OC,inactive
19,C[C@H]1CN([C@@H](C)CO)C(=O)CCCn2nncc2CO[C@H]1CN(C)C(=O)Oc1cccc2ccccc12,inactive
20,CC1([N+](=O)[O-])COP(=O)(Nc2ccc(F)cc2)OC1 (stereo not given),inactive
21,CCOc1cccc(=NC2CCCCC2)c2c(C)[nH]c(C)c12,20.6 µM (active)
22,C[C@H]1CN([C@@H](C)CO)C(=O)CCCn2nncc2CO[C@H]1CN(C)C(=O)Oc1ccccc1,inactive
23,Cc1nc2ccccc2c(=O)n1-c1ccc(Cl)cc1Cl,inactive
24,C[C@]12CCC3C(CC[C@H]4C[C@@H](O)CC[C@]34C)C1C[C@@H](O)[C@H]2O (stereo not given in full),inactive
25,O=c1c2ccccc2nc(CBr)n1-c1ccc(Cl)cc1,inactive
26,COc1cc(Cn2c(N)c(C(=O)NCc3ccco3)c3nc4ccccc4nc32)cc(OC)c1OC,12.6 µM (active)
27,c1cc2c(c(NC3=NCCCS3)c1)CCCC2,inactive

row,SMILES,Potency
1,CCOC(=O)[C@]12Cc3ccccc3[C@H]1N(C1CCCCC1)C(=O)c1cc(OC)ccc12,5.8 µM (active)
2,CC(C)CN1Cc2cc(N3CCCCC3)ccc2-n2nncc2C1,inactive
3,c1ccc(C(CN2CCCCC2)c2ccccc2)cc1,inactive
4,O=c1c2ccccc2nc(/C=C/c2ccc(F)cc2)n1-c1ccccc1O,23.1 µM (active)
5,C[C@]12CCC3C(CC[C@H]4C[C@@H](O)CC[C@]34C)C1CC[C@@H]2O (stereo not given in full),inactive
6,COc1ccc2c(c1O)-c1cccc3c1[C@@H](C2)N(C)CC3,inactive
7,O=c1[nH]c2ccccc2n1C1CCN(C(c2ccccc2)c2nnnn2Cc2ccccc2)CC1 (stereo not given),13 µM (active)
8,COc1ccc(-c2nn(CCC#N)cc2C(=O)Nc2ccc(C(C)=O)cc2)cc1,inactive
9,CCCCCCCCCCCCn1ccc(=N)cc1,2.59 µM (active)
10,COC1=CC=C2[C@H]3Cc4ccc(OC)c5c4[C@@]2(CCN3C)C1O5 (stereo not given in full),inactive
11,CN(C)CC1Oc2ccccc2OC1(O)c1ccccc1 (stereo not given),8.2 µM (active)
12,CCN1C(=O)NC(=O)C2(CCCC2)C1=O,inactive
13,CCOC(=O)C1CN(C)CCC1=O (stereo not given),inactive
14,COc1cc(C(=O)N2Cc3ccc(Br)cc3-n3nncc3C2)cc(OC)c1OC,inactive
15,COC(=O)CN(CCCl)P1(=O)OCCCN1CCCl (stereo not given),inactive
16,CCOC(=O)CNC(=O)N1Cc2cc(N3CCCCC3)ccc2-n2nncc2C1,inactive
17,Cc1ccc(OC(=O)N(C)C[C@@H]2OCc3cnnn3CCCC(=O)N([C@H](C)CO)C[C@@H]2C)cc1,inactive
18,CCOC(=O)C1=C(C)OC(N)=C(C(=O)OC)C12C(=O)Nc1ccc(Br)cc12 (stereo not given),inactive
19,O=C(NC1CCCCC1)N1Cc2cc(N3CCCCC3)ccc2-n2nncc2C1,inactive
20,S=C(NCCc1ccccc1)N1Cc2cc(N3CCOCC3)ccc2-n2nncc2C1,inactive
21,C[C@]12CC[C@H](O)C[C@H]1CC[C@@H]1C2CC[C@]2(C)[C@@H](C3=CC(=O)OC3)[C@@H](O)C[C@]12O (stereo not given in full),5.8 µM (active)
22,O=[N+]([O-])c1ccc(Cl)c(Cl)c1,inactive
23,COc1ccc(NC(=O)N2Cc3ccccc3-n3nncc3C2)cc1,inactive
24,CCOP(=S)(OCC)C(O)CCCCCn1c(=O)c(F)cn(C2CCCO2)c1=O (stereo not given),inactive
25,O=[N+]([O-])c1ccc(C2C3C(c4ccccc4)=NC4(CCCCC4)N32)cc1 (stereo not given),inactive
26,COc1ccc2c3c1O[C@H]1C[C@@H](O)C=C[C@@]31CCN(C)C2,8.2 µM (active)
